Source: PubChem BioAssay (NCI)
The panel holds about 83,000 compounds, 20% with a hit somewhere; the sample as a whole holds those more often.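 Method: cells in 96-well plates; compound added at one concentration; 48 h incubation; percent growth measured; values under 10 scored active.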 A number with no mark means an inactive call. Active and inactive are the calls of the source.

Legend:
Assay in all cases: NCI-60 one-dose screen, 48 h (100 = growth as untreated, 0 = no growth, -100 = all killed)
Details in all cases: 10 µM unless noted
[1] = test system: T-47D breast
[2] = test system: BT-549 breast
[3] = test system: MDA-MB-435 melanoma
[4] = test system: SW-620 colon
[5] = test system: MCF7 breast
[6] = test system: HCT-116 colon
[7] = test system: HCC-2998 colon
[8] = test system: KM12 colon

Compound	growth [1]	growth [2]	growth [3]	growth [4]	growth [5]	growth [6]	growth [7]	growth [8]
Oc1c(Cl)cc(Cl)cc1/C=N/Nc1nnc(N/N=C/c2cc(Cl)cc(Cl)c2O)c2ccccc12	14.8%	15.7%	14.2%	17.2%	7.3% (active)	10%	33.1%	6.29% (active)
COC(=O)c1ccc2c(c1)C(=O)c1c-2n(CCCN)c(=O)c2cc([N+](=O)[O-])ccc12	-80.3% (active)	-100% (active)	-90.9% (active)	-100% (active)	-87.8% (active)	-100% (active)	-94.9% (active)	-97.2% (active)
CCN(CC)CCOc1ccc(-c2c(-c3ccccc3)c(=O)oc3ccccc23)cc1	47%	69.3%	100%	87.3%	89.6%	65.6%	99.1%	100%
CC1=C(C(=O)OC(C)C)C(c2ccc3c(c2)OCO3)NC(=S)N1 (stereo not given)	91.4%	96%	106%	107%	98.7%	95.6%	115%	108%
COc1cc2c(c(OC)c1OC)CCC(c1cccc(C(=O)Nc3cccc(Br)c3)c1)O2 (stereo not given)	40.6%	80.8%	69.6%	79.6%	77.8%	55%	103%	81.2%
CC1=C(CCC(C)N(C)Cc2ccc(OCCCN3CCCC3)cc2)C(C)(C)CCC1 (stereo not given)	-43.1% (active)	55.6%	-77.9% (active)	21.3%	-33.3% (active)	10.7%	-31% (active)	27.6%
COc1ccc2[nH]cc(-c3nc(-c4c[nH]c5ccncc45)cs3)c2c1	61.5%	74%	-76.3% (active)	-61.4% (active)	5.44% (active)	-62% (active)	-45.8% (active)	21.1%
O=C(CN1C(=O)CCC1=O)Nc1ncc(Cc2ccc(F)cc2)s1	103%	97.5%	102%	102%	92.4%	104%	92.5%	103%
CCOC(=O)C1=NN(c2ccccc2)C(=O)/C1=C\N1C(=O)CC(=O)NC1=S	85.9%	101%	-22.1% (active)	93.7%	102%	101%	112%	99.4%
CC(C)c1ccc(COCc2cc(CN3CCCC3)c(O)c3ncccc23)cc1	-7.55% (active)	13.1%	20.2%	3.8% (active)	7.67% (active)	5.58% (active)	14.6%	14.1%
COc1ccc(-c2nc3c(c(-c4ccccc4)nn3-c3ccccc3)c(-c3ccc(N4CCOCC4)cc3)c2C#N)cc1	94.3%	95.3%	99.2%	90.4%	84.6%	96%	108%	104%
Brc1ccc2[nH]cc(-c3nonc3-c3c[nH]c4ccccc34)c2c1	5.65% (active)	73.9%	47.1%	60.4%	29.3%	36.9%	21.5%	16%
O=C1NC(=O)c2c1c1c3ccccc3ccc1c1[nH]c3ccc(Br)cc3c21	4.7% (active)	39.4%	14%	18%	9.71% (active)	7.95% (active)	49.3%	4.99% (active)
COc1ccc(-c2ccc3cnc4sc(-c5ccc(OC)cc5)nc4c3n2)cc1	76.3%	108%	101%	112%	78%	94.5%	93.1%	89.1%
COC(C(=O)[C@@H](O)[C@@H](C)O)[C@@H]1Cc2cc3cc(O[C@H]4C[C@@H](O[C@H]5C[C@@H](O)[C@H](O)C(C)O5)[C@H](O)C(C)O4)c(C)c(O)c3c(O)c2C(=O)[C@H]1O[C@H]1C[C@@H](O[C@H]2C[C@@H](O[C@H]3C[C@@H](O)[C@H](OC)C(C)O3)[C@@H](O)C(C)O2)[C@H](O)C(C)O1 (stereo not given in full)	-0.919% (active)	-22.9% (active)	-54.2% (active)	11.3%	6.29% (active)	12.1%	1.1% (active)	13.7%
O=c1c2cc(-c3ccccc3)sc2nc2sc(-c3ccccc3)nn12	99.3%	118%	105%	103%	97.6%	102%	101%	101%
O=C(CCC(=O)N/N=C/c1ccccc1O)N/N=C/c1ccccc1O	51.5%	76.5%	64.8%	44.8%	39.9%	25.9%	46%	33%
Cc1cccc2c1NC(=O)C2(c1ccc(O)cc1)c1ccc(O)cc1	-18.8% (active)	-35.9% (active)	105%	103%	1.54% (active)	68.7%	42.9%	60.1%
O=S(=O)(NCCCNc1nccc(-c2c(-c3ccc(F)c(O)c3)nc3occn23)n1)c1ccccc1	101%	114%	37.4%	100%	77.3%	52.6%	98.7%	84.6%
O=C(O)c1[nH]c(=O)[nH]c(=O)c1[N+](=O)[O-]	109%	107%	106%	109%	98.8%	100%	99.2%	115%
C/C(=N\NC(=O)c1ccccc1O)c1cccc(/C(C)=N/NC(=O)c2ccccc2O)n1	41.8%	-2.08% (active)	40%	31.2%	44.3%	27.1%	18.4%	22.6%
C=C(C)[C@@H]1CC[C@]2(C(=O)O)CC[C@]3(C)[C@H](CC[C@@H]4[C@@]5(C)C[C@@H](Cc6cn(CCO[C@@H]7O[C@H](COC(C)=O)[C@H](OC(C)=O)[C@H](OC(C)=O)[C@H]7OC(C)=O)nn6)[C@H](O)C(C)(C)[C@@H]5CC[C@]43C)[C@@H]12	51.6%	42.7%	94.2%	77.1%	47.1%	44.7%	81.5%	55.9%
CC(=O)c1cc(O)c2ccccc2c1O	87.1%	91.7%	111%	108%	75.2%	95.4%	166%	106%
Clc1ccc(Nc2nnc(COc3ccccc3)c3ccccc23)cc1	-5.86% (active)	-9.97% (active)	-3.33% (active)	15.4%	1.31% (active)	1.21% (active)	8.55% (active)	0.179% (active)
CCCCNC(=O)Oc1ccc(/C(=C(/CC)Cc2ccccc2)c2ccc(OCCN3CCCCCC3)cc2)cc1	-24.9% (active)	87.3%	61.5%	25.1%	0.876% (active)	-76.3% (active)	34%	37.5%
C=C1C(=O)O[C@H]2[C@H]1CC/C(COC(=O)CSCCSCC(=O)OC/C1=C/CC[C@@]3(C)O[C@H]3[C@H]3OC(=O)C(=C)[C@@H]3CC1)=C\CC[C@@]1(C)O[C@@H]21	29.5%	-16.3% (active)	34.3%	2.85% (active)	18.1%	-31.6% (active)	25.8%	51.1%
O=C1Nc2ccc(I)cc2C1=O	106%	80.1%	103%	65.2%	71.5%	71.8%	62.9%	82.8%
CC1=Nc2cnc(Nc3ccc(OCCN4CCCCC4)cc3)nc2Nc2ccccc21	66.4%	78.6%	56.3%	62.3%	67.6%	64.1%	67%	12.8%
O=[N+]([O-])c1ccc(N/N=C(/C(=N/Nc2ccc([N+](=O)[O-])cc2)c2ccccc2)c2ccccc2)cc1	88.8%	102%	86.4%	47.6%	60.2%	51.7%	105%	106%
Oc1ccc(CCn2c(O)c(/C=C3\CN=c4ccccc4=N3)sc2=S)cc1	39.8%	43.8%	70.6%	67.4%	16.7%	55.8%	87.1%	5.46% (active)
